Hits are enriched below; roughly 19% of the tested compounds scored in any of these assays.
HT1080 IDH1KD tx = HT-1080 IDH1 knockdown cell toxicity (counter line); actives 2% (n = 360,000); AID 686971; Potency, µM (top dose mostly 46.1 µM), hits mostly cytotoxic; HT-1080 IDH1 knockdown viability, ATP luminescence, 48 h
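Assay cells: HT-1080 with IDH1 knockdown, 750 per well, RPMI/5% FBS. Exposure: 48 h at 37 °C following 2 h pre-incubation. Read: CellTiter-Glo luminescence; fitted concentration-response, curve class assigned.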
KB-3-1 tox = KB-3-1 parental cell cytotoxicity; actives 1.4% (n = 400,000); Potency, µM (top dose mostly 46.1 µM), actives largely listed as cytotoxic; KB-3-1 viability, CellTiter-Glo ATP luminescence, 72 h; note: nearly all actives have a fitted effect of over 60% in size
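Multi-concentration cytotoxicity screen in KB-3-1 cells grown in DMEM lacking phenol red with 10% FBS. After 72 h at 37 °C with compound, ATP-dependent luminescence was recorded.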
TDP1 cell CPT = DT40-hTDP1 cell growth loss with CPT; Potency, µM (series often up to 46.2 µM), hits mostly inhibitors; chicken DT40 Tdp1-/-;hTDP1 cells + 20 nM CPT, ATP luminescence, 48 h; actives 12% (n = 420,000); note: nearly all actives have a fitted effect of over 55% in size
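Chicken DT40 Tdp1-/- cells complemented with human TDP1, 400 cells/well, exposed to compounds plus 20 nM camptothecin for at least 48 h at 37 C; viability read as ATP content by CellTiter-Glo luminescence.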
KB-V1 cytotox = KB-V1 MDR subline cytotoxicity; KB-V1 MDR cells viability, CellTiter-Glo, 72 h; Potency, µM (top dose mostly 46.1 µM), hits mostly cytotoxic; actives 3.4% (n = 400,000); note: nearly all actives have a fitted effect of over 60% in size
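Drug-selected KB-V1 cells, grown in DMEM lacking phenol red with 10% FBS, receive compound titrations; after three days at 37 degrees C, surviving cell ATP is quantified by CellTiter-Glo luminescence and responses normalized and curve-fitted.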
TDP1 cell noCPT = qHTS for Inhibitors of human tyrosyl-DNA phosphodiesterase 1 (TDP1): qHTS in cells in absence of CPT. DT40 Tdp1-/- hTDP1 cells, no CPT, ATP luminescence, 48 h. Potency, µM (highest dose often 46.2 µM), actives largely listed as inhibitors. actives 15% (n = 420,000); note: nearly all actives have a fitted effect of over 55% in size
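Luminescent ATP content (CellTiter-Glo) served as the growth readout. Knockout chicken DT40 cells expressing human TDP1 were exposed to compounds without camptothecin for a minimum 48 hr at 37 °C.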
HT1080NT lethal = kills 2HG-producing HT-1080-NT fibrosarcoma cells; Potency, µM (series often up to 46.1 µM), hits mostly cytotoxic; HT-1080-NT fibrosarcoma viability, CellTiter-Glo ATP luminescence, 48 h; actives 1.6% (n = 360,000);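 note: NT is the 2HG producing partner of a matched IDH1 knockdown line; nearly all actives have a fitted effect of over 55% in size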
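Luminescent CellTiter-Glo readout after 48 hours of compound exposure at 37 degrees C defined viability of HT-1080-NT cells. Activity was normalized to DMSO wells and cell-free media wells; concentration-response curves were fitted and assigned curve classes.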
A number is an active result; – = inactive; ? = inconclusive; · = no result given. Calls come from the whole dose curve; as a rule, active = well fitted curve in the direction sought with a large enough effect; inconclusive = small, poorly fitted or top-dose-only effect, or another doubt; inactive = no such curve, though single readings can be large; an effect the other way counts as inactive or inconclusive.

SMILES | HT1080 IDH1KD tx | KB-3-1 tox | TDP1 cell CPT | KB-V1 cytotox | TDP1 cell noCPT | HT1080NT lethal
CCCCC(O)(CCCC)C(=O)NN(C(=O)OCC)c1ccccc1 | – | – | ? | 13µM | ? | –
CC1CCN(C(c2ccc(F)cc2)c2sc3nc(-c4ccco4)nn3c2O)CC1 (stereo not drawn) | · | – | – | – | – | ·
CC(C)c1ccc(C(=O)NCCCN2CCOCC2)cc1 | – | – | – | – | – | –
Cc1ccc2[nH]c3c(NCCCN4CCCC4=O)ncnc3c2c1 | ? | – | ? | – | ? | –
CCC1CCCCN1C(=O)COc1ccc(N(C)S(=O)(=O)c2ccc(C)cc2)cc1 (stereo not drawn) | – | ? | 21µM | ? | 15µM | –
CN1CCc2c(n(CC(O)CNCc3ccccc3)c3ccccc23)C1=O (stereo not drawn) | ? | – | 8.2µM | – | 8.2µM | ?
CN1CCN(C(=O)C2Cc3c(-c4ccc5c(c4)OCO5)ccnc3O2)CC1 (stereo not drawn) | – | – | – | – | – | –
Cc1cc(Cl)ccc1OCCCC(=O)N1CCN(C(=O)c2ccco2)CC1 | – | – | ? | ? | 20.6µM | –
O=[N+]([O-])c1cc(S(=O)(=O)N2CCCC2)ccc1N/N=C/c1cccnc1 | – | – | – | – | – | –
CCN1C(=O)C2(c3ccccc31)c1c(oc3ccc(C)cc3c1=O)C(=O)N2CCCOC(C)C (stereo not drawn) | · | – | ? | – | ? | ·
O=C(Nc1ccncc1)Nc1ccc(F)c(Cl)c1 | – | – | 16µM | – | ? | –
COC(=O)/C(=C/c1cccnc1)NC(=O)c1ccccc1 | – | – | – | – | – | –
Cc1ccc2nc(CCl)[n+]([O-])c(-c3ccccc3)c2c1 | – | – | 26µM | – | 16µM | –
N#C/C(=C1/SC[C@@H](c2ccc(Cl)cc2Cl)S1)n1ccnc1 | · | · | 4.7µM | · | 6µM | ·
Oc1ccc(C2CNCc3sccc32)cc1O (stereo not drawn) | ? | – | 15µM | – | 21µM | ?
Cc1cccc(-c2ccc(O)cc2CN2CCN(c3ncc(Cc4ccccc4)cn3)CC2)c1 | ? | – | ? | ? | 20.6µM | ?
COc1ccccc1Cc1c(C2CCCCC2)nc2ccc(C)cn12 | ? | – | 21µM | – | 23µM | 13µM
CCOC(=O)c1c(-c2ccccc2)c[nH]c1C | – | – | – | ? | ? | –
Cc1nc(-c2ccc(OCC(C)C)c(C#N)c2)sc1C(=O)O | · | · | – | · | – | ·
COc1ccc2c(c1)c1c(c(=O)n(-c3ccc(C)cc3)c(=O)n1CC(=O)N1CCCC1)n2C | · | · | 16µM | · | 21µM | ·
C=CC(=O)N1c2ccccc2Sc2ccc(NC(=O)OCC)cc21 | ? | ? | ? | – | 29µM | ?
Cn1cc(-c2nc3cnc(N4CCOCC4)nc3n(CCC#N)c2=O)c2ccccc21 | · | · | – | · | – | ·
COc1ccc(-c2cc(COc3ccccc3)on2)cc1 | – | – | – | – | ? | –
Clc1ccc(CN2C3=NCCN3c3ccccc32)cc1 | ? | – | 13µM | – | ? | ?
CCN1C(=O)/C(=C\C=C\c2ccccc2[N+](=O)[O-])SC1=S | – | ? | 25.9µM | ? | 11.6µM | –
SMILES | HT1080 IDH1KD tx | KB-3-1 tox | TDP1 cell CPT | KB-V1 cytotox | TDP1 cell noCPT | HT1080NT lethal
CCOC(=O)C1CCCN(C(=O)c2ccc3[nH]c4c(c3c2)CC(C)CC4)C1 (stereo not drawn) | – | – | – | – | ? | –
COCCCNC(=O)c1c[nH]c2ccc(S(=O)(=O)N3CCc4ccccc43)cc2c1=O | ? | ? | – | – | ? | ?
COc1cccc(OC)c1C(=O)Nc1ccc2c(c1)N(S(=O)(=O)c1cccs1)CCC2 | – | – | – | – | – | –
CCN1CCN(CCCNC(=O)c2ccc3c(c2)N(Cc2ccccc2)CCS3)CC1 | ? | – | 23.1µM | – | ? | –
COc1ccccc1C(=O)Nc1nc2ccccc2[nH]1 | 1.3µM | 2.3µM | 4.6µM | 4.1µM | 1.8µM | 1.5µM
CCOC(=O)c1c(SCC(=O)Nc2nc3ccc(C)cc3s2)nc(=O)[nH]c1C | · | – | – | ? | – | ·
C=CCOC(=O)c1[nH]c2c(c1C)C(=O)CC(c1cc(OC)c(OC)c(OC)c1)C2 (stereo not drawn) | – | ? | 20.6µM | – | 7.31µM | –
O=c1cc(CSc2nc(NCc3ccc(Cl)cc3)c3ccccc3n2)nc2ccc(Cl)cn12 | – | – | – | – | – | –
O=C(CCCSc1nc2ccccc2[nH]1)NCc1ccccc1F | – | – | ? | – | 21µM | –
Cc1ccccc1-c1nnc(SCC(=O)NC2CCCC2)n1C | – | ? | – | – | – | –
O=C(O)CCCC(=O)Nc1c(F)c(F)c(F)c(F)c1F | – | – | – | – | – | ?
O=C(CCCN1C(=O)/C(=C/c2ccccc2Cl)SC1=S)NCCCN1CCOCC1 | – | · | 21µM | · | ? | –
CCc1ccc(-c2cc(C)no2)cc1S(=O)(=O)Nc1ccc(Cl)cc1 | · | ? | ? | 16.4µM | ? | ·
Oc1ccc(Nc2nc(-c3cccs3)cs2)cc1 | – | – | – | – | – | –
Nc1cc(N)nc(SCC(=O)Nc2ccccc2N2CCOCC2)n1 | – | – | – | – | – | –
Cc1ccc(OCC(=O)NCC2(N(C)C)CCCCC2)cc1C | · | – | – | – | – | ·
CNC(=S)N1N=C(c2cccs2)CC1c1ccc(OC)cc1 (stereo not drawn) | – | – | – | – | – | –
Cc1ccc(CSc2nc3ccc(NC(=O)C(C)C)cc3s2)cc1 | · | – | – | – | ? | ·
COCC(=O)N1CCC2(CC1)CN(c1ccncc1)C2 | · | · | – | · | – | ·
O=C(c1ccc2c(c1)N(Cc1ccccc1F)C(=O)c1ccccc1S2(=O)=O)N1CCC(Cc2ccccc2)CC1 | · | ? | 16.4µM | – | 20.6µM | ·
COc1cc(/C=C/C(=O)c2ccc([N+](=O)[O-])o2)ccc1O | ? | – | 0.92µM | – | 0.517µM | 18.4µM
CCc1ccc(OCCSc2nc(-c3cccc(C)c3)nc3cc(=O)[nH]n23)cc1 | · | – | 23µM | – | ? | ·
Cc1[nH]cnc1C(=O)N/N=C/c1ccc([N+](=O)[O-])s1 | – | ? | 11.6µM | ? | 10.3µM | –
CCCCCCNC(=O)CCc1c(C)nc2nc(-c3cc(OC)cc(OC)c3)nn2c1C | · | – | ? | – | 16µM | ·
CC(=O)c1ccc(Nc2c3c(nc4ccccc24)CCCC3)cc1 | ? | ? | 15µM | – | 18µM | ?

Bioassay records: PubChem BioAssay, National Center for Advancing Translational Sciences (NCATS)
